Experiment [1] relates to PRMT1 (protein arginine N-methyltransferase 1). Description: PRMT1 binders on small-molecule microarrays, primary screen, biochemical, small-molecule microarray, 635 nm fluorescence (AID 1088).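 Note: binding of Prmt1 protein to compounds spotted on small-molecule microarray slides.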 Particulars: small-molecule microarray binding, higher = more signal.
A short description of experiment [2]: yeast growth modulation, basal conditions, primary screen, YJM789 clinical isolate, OD600, 24 h (AID 1089).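 Note: growth of clinical yeast isolate S. cerevisiae YJM 789 seeded 1000 cells per well; test concentration not given here.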 The settings on record: S. cerevisiae YJM789 growth, higher = more signal, called active from +8 up or from −8 down.
Experiment [3] in a line: fission yeast growth modulation, primary screen, strain 972, OD600, 24 h, no modulator (AID 1090).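 Note: basal condition with compound alone and no growth modifier present; test concentration not given here.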 Particulars: S. pombe 972 growth, higher = more signal, called active from +8 up or from −8 down.
Experiment [4] can be described thus: S. cerevisiae growth modulation with rapamycin, primary screen, strain BY4716, OD600, 96 h (AID 1091). Note: test concentration not given here. The settings on record: higher = more signal, called active from +8 up or from −8 down.
Experiment [5] has as its target Torsin-1A-interacting protein 2 (Homo sapiens) (UniProt Q8NFQ8). Kind of experiment: LULL1 binders on small-molecule microarray, primary screen, cell lysate, human LULL1 lysate, 635/667 nm fluorescence (AID 1092).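 Note: probe is lysate of COS7 cells overexpressing human LULL1; score merges per-feature 667 nm fluorescence with signal-to-noise.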 The settings on record: hLULL1 lysate binding, 635 nm fluorescence, higher = more signal.
Experiment [6] in a line: E. coli growth modulation, two-sided OD650, primary screen, E. coli filamentation project, strain DRC41, 24 h (AID 1093).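 Note: MC1000 strain lacking acrAB efflux and sulA so SOS filamentation is blocked; test concentration not given here.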 The settings on record: OD650, 24 h, higher = more signal, called active from +8 up or from −8 down.
Experiment [7] is described as follows: small-molecule microarray binders of probe aLefty2, primary screen, biochemical, biotinylated probe, 635/667 nm fluorescence (AID 1094).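 Note: score merges spot fluorescence near 667 nm with spot signal-to-noise ratio.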 The settings on record: higher = more signal.
Experiment [8] has as its system Noggin (protein binding on small-molecule microarray). Description: Noggin binders on small-molecule microarray, primary screen, biochemical, 635/667 nm fluorescence (AID 1095).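 Note: score merges 667 nm feature fluorescence with signal to noise over triplicate slides.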 The settings on record: 635 nm fluorescence, higher = more signal.
Experiment [9] deals with Neurogenic locus notch homolog protein 3 (Homo sapiens) (UniProt Q9UM47). Kind of experiment: NOTCH3 binders on small-molecule microarray, primary screen, biochemical, 635/667 nm fluorescence (AID 1096). The settings on record: NOTCH3 binding, 635 nm fluorescence, higher = more signal.
Experiment [10] in a line: small-molecule microarray binders of probe aEGFR, primary screen, biochemical, biotinylated probe, 635/667 nm fluorescence (AID 1097).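 Note: probe is a biotinylated anti-EGFR antibody binding compounds printed on slides; score combines fluorescence near 667 nm and signal to noise of each spot.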 The settings on record: higher = more signal.
Experiment [11] deals with Plasmodium falciparum Sir2 (PF13_0152, Sir2A). Description: pfSir2 binders on small-molecule microarrays, primary screen, biochemical, small-molecule microarray, 635 nm fluorescence (AID 1098).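 Note: score merges spot fluorescence intensity with its signal-to-noise ratio.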 Particulars: small-molecule microarray binding, fluorescence 635 nm; higher = more signal.
A short description of experiment [12]: small-molecule microarray binders of probe aDKK1, primary screen, biochemical, biotinylated probe, 635/667 nm fluorescence (AID 1099).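 Note: score merges 667nm spot fluorescence with signal to noise across triplicate slides; reference of the scale not given here.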 The settings on record: higher = more signal.
Experiment [13] can be described thus: small-molecule microarray binders of probe aCHRDL2, primary screen, biochemical, biotinylated probe, 635/667 nm fluorescence (AID 1100). The settings on record: higher = more signal.
Experiment [14] is described as follows: splicing luciferase reporter signal modulators, primary screen, spliceosome inhibition project, cell-based, HEK293, splice +/- reporter (AID 1101).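 Note: HEK293 cells carrying a splicing-competent luciferase reporter gene; test concentration not given here.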 Particulars: luminescence, 24 h, higher = more signal, called active from +8 up or from −8 down. For orientation: Reporter assays use an easily measured gene product as a stand-in for the process of interest.
Experiment [15] deals with Fibroblast growth factor 10 (Homo sapiens) (UniProt O15520). Description: FGF10 binders on small-molecule microarrays, primary screen, biochemical, small-molecule microarray, 635 nm fluorescence (AID 1102). The settings on record: FGF10 binding, fluorescence 635 nm, higher = more signal.
The subject of experiment [16] is glycogen synthase kinase-3 (GSK3A per assay name; protocol says GSK3B). Description: GSK3 binders on small-molecule microarrays, primary screen, biochemical, small-molecule microarray, 635 nm fluorescence, GSK3A (AID 1103). Note: the record names both GSK3A and GSK3B. The settings on record: small-molecule microarray binding, fluorescence 635 nm; higher = more signal.
Experiment [17] concerns the target Epidermal growth factor receptor (Homo sapiens) (UniProt P00533). Kind of experiment: EGFR binders on small-molecule microarrays, primary screen, biochemical, small-molecule microarray, 635 nm fluorescence (AID 1104).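 Note: score merges 667 nm emission intensity with spot signal to noise over triplicate slides.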 Particulars: EGFR binding, higher = more signal.
In experiment [18] the target is Follistatin-related protein 3 (Homo sapiens) (UniProt O95633). Kind of experiment: FSTL3 binders on small-molecule microarrays, primary screen, biochemical, small-molecule microarray, 635 nm fluorescence (AID 1105).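 Note: score merges emission near 667 nm and signal to noise per printed spot across three slides.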 The settings on record: FSTL3 binding, higher = more signal.
Experiment [19] addresses Dickkopf-related protein 1 (Homo sapiens) (UniProt O94907). Kind of experiment: DKK1 binders on small-molecule microarrays, primary screen, biochemical, small-molecule microarray, 635 nm fluorescence scan (AID 1106).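 Note: score merges emission near 667 nm with signal to noise over three replicate slides.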 Particulars: DKK1 binding, higher = more signal.
Experiment [20] concerns Inhibin beta A chain (activin A). Description: INHBA (activin A) binders on microarrays, primary screen, biochemical, small-molecule microarray, 635 nm fluorescence scan (AID 1107).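 Note: mouse activin A protein probed at 4.33 µg/mL on printed slides; score merges bound-protein fluorescence near 667 nm with spot signal-to-noise.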 Particulars: small-molecule microarray binding, higher = more signal.

Structures are written as SMILES. Active and inactive are the calls of the source.

Sequence of Neurogenic locus notch homolog protein 3 (Homo sapiens) (Q9UM47 whole entry, looked up): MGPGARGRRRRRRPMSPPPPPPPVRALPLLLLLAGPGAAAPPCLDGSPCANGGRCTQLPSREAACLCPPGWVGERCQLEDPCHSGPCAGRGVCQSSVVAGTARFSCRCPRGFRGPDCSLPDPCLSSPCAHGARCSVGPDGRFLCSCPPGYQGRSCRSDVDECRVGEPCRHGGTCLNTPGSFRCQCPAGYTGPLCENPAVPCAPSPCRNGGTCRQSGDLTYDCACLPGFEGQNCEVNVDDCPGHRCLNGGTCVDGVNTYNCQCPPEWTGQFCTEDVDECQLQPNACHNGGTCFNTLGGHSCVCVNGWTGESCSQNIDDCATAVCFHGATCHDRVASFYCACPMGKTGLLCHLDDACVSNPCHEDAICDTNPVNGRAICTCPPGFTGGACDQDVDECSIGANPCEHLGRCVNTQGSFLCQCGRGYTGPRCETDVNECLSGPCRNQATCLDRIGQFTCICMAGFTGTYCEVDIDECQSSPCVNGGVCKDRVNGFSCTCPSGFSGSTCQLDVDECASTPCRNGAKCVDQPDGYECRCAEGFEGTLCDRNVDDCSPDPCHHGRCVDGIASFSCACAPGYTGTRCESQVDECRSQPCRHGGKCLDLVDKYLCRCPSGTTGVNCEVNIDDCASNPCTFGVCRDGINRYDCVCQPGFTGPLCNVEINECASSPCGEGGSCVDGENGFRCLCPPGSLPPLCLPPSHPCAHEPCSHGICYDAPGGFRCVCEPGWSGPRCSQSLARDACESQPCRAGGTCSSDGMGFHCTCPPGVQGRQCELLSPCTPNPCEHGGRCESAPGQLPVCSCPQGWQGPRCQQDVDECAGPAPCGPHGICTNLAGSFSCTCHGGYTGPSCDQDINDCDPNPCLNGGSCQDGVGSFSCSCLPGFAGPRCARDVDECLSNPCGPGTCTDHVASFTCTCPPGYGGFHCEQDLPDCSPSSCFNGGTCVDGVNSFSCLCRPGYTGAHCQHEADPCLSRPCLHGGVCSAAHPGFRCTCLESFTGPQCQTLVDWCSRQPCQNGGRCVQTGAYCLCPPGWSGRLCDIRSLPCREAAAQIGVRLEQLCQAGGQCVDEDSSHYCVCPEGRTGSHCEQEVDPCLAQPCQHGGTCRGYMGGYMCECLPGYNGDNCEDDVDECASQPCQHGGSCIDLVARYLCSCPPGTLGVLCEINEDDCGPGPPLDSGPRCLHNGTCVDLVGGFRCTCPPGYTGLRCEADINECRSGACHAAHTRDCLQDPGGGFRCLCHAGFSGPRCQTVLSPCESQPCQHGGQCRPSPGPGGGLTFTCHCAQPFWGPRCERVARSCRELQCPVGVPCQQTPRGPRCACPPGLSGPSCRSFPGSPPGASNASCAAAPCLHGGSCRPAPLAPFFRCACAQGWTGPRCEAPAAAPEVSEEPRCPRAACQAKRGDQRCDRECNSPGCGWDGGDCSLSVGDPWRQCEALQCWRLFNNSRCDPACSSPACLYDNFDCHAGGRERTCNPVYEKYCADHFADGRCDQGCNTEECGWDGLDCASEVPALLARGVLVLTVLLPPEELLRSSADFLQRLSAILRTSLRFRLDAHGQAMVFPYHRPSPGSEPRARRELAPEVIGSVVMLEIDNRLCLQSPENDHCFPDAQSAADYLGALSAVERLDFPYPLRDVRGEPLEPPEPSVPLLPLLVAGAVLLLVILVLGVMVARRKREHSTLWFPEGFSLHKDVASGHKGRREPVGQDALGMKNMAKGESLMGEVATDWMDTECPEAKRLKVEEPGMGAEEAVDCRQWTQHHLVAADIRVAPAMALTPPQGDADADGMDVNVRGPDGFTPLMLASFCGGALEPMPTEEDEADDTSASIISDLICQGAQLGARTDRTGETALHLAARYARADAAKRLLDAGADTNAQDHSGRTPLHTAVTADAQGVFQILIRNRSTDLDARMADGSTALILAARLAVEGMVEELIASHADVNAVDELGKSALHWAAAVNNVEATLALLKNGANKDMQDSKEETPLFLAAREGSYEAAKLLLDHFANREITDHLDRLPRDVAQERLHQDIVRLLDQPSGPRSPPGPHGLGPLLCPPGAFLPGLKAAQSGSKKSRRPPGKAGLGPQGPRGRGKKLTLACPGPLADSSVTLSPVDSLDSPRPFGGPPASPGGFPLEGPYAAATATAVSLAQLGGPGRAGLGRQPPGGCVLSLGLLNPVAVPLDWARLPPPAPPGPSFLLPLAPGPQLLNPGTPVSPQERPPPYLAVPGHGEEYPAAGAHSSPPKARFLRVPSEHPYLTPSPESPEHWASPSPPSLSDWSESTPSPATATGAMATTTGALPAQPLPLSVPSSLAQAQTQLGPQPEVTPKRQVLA
Sequence of Dickkopf-related protein 1 (Homo sapiens) (O94907 whole entry, looked up): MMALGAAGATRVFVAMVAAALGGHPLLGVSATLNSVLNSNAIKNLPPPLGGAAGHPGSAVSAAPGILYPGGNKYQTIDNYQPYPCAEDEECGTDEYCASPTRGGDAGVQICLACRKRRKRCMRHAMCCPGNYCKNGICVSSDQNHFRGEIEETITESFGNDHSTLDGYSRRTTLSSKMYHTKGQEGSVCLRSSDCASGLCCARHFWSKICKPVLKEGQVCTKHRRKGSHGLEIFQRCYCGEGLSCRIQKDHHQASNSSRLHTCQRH
Sequence of Fibroblast growth factor 10 (Homo sapiens) (O15520 whole entry, looked up): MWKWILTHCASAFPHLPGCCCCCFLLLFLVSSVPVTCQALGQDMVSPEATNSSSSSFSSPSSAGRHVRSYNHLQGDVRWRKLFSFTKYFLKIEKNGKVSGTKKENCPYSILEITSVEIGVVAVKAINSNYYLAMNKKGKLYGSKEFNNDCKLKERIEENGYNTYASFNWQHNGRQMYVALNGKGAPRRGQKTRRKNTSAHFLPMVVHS
Sequence of Torsin-1A-interacting protein 2 (Homo sapiens) (Q8NFQ8 whole entry, looked up): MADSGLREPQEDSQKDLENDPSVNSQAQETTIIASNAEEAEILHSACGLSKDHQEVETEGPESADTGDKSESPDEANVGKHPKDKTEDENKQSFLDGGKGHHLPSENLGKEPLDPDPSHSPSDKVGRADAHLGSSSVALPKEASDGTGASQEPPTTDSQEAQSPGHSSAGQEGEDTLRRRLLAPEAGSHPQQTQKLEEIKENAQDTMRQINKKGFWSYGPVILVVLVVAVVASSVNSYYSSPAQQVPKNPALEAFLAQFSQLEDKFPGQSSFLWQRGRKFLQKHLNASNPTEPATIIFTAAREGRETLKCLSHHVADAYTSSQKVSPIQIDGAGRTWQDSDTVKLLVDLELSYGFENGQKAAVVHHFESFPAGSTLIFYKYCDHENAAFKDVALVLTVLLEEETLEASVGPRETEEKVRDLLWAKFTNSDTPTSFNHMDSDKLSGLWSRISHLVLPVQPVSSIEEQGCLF
Sequence of Epidermal growth factor receptor (Homo sapiens) (P00533 whole entry, looked up): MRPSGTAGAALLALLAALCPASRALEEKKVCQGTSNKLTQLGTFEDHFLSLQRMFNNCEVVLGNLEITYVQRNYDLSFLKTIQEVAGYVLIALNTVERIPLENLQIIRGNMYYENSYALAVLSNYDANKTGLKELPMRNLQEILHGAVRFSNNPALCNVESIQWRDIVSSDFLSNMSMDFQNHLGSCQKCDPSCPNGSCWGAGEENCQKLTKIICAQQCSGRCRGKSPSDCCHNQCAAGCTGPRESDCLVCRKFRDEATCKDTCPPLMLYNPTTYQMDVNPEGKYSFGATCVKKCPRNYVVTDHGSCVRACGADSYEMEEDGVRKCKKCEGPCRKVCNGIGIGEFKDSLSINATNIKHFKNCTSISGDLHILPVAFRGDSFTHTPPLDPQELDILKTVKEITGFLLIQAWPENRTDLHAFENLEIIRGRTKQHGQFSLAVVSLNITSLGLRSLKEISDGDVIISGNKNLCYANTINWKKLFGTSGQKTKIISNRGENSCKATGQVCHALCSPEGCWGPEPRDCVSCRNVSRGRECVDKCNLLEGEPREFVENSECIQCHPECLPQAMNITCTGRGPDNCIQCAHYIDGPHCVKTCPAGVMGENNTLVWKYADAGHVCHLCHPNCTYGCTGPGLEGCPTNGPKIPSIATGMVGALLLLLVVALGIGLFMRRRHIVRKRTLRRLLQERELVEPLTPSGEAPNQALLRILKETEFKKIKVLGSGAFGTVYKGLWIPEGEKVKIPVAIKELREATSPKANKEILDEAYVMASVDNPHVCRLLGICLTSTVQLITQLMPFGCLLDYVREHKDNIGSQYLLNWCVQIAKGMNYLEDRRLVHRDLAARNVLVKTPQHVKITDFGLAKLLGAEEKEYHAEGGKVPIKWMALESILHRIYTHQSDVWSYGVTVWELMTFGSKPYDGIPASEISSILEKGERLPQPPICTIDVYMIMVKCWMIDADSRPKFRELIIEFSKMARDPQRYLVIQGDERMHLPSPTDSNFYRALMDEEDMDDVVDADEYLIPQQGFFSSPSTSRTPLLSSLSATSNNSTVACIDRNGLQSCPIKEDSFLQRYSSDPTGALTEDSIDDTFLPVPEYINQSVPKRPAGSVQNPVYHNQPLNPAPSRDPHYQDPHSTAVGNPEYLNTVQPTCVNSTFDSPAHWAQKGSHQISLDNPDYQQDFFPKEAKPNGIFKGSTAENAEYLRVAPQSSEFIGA
Sequence of Follistatin-related protein 3 (Homo sapiens) (O95633 whole entry, looked up): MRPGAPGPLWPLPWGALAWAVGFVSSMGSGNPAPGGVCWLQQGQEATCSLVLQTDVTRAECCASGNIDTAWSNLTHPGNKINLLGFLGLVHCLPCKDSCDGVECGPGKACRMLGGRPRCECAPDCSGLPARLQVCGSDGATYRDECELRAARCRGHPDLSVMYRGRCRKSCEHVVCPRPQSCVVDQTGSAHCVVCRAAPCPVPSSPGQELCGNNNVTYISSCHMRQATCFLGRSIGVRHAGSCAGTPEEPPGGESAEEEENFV

As for `CC(CO)N1C(=O)[C@@H]2C3C(=O)OCCC/C=C\[C@H]3OC23C=CCN(Cn2nnc4ccccc42)C(=O)[C@@H]13` (stereo not given in full), the composite z-score in [1] was -1.18; in experiment [5], -1.1; in [7], -0.198; in experiment [8], -0.254; in experiment [9], 0.219; in [10], -0.152. Also, the composite z-score in experiment [11] was 1.82; in experiment [12], -0.0595; in [13], -0.102; in experiment [15], -0.134; in experiment [16], -0.527; in [17] it was -0.718. Further, the values for the composite z-score in [18], in experiment [19] and in [20] were -0.474, -0.361 and 0.339, respectively. The z-score in experiment [2] was 0.216 (inactive); in experiment [3] it was -0.152 (inactive); in experiment [4], -0.637 (inactive); in [6] it was 0.333 (inactive); in [14] it was -0.411 (inactive).
As to `Cc1ccc(S[C@]2(C(=O)NCCN3CCOCC3)CC(=O)N(Cc3ccccc3C(F)(F)F)[C@@H]2c2ccc(CO)cc2I)cc1`, the composite z-score is 0.783 in experiment [1]; 1.2 in experiment [5]; -0.145 in [7]; -0.586 in experiment [8]; -0.689 in experiment [9]; -0.233 in [10]. Moreover, the composite z-score in experiment [11] is 1.3; in [12], -0.102; in experiment [13] it was 0.93; in experiment [15], -0.973; in experiment [16], -0.728; in experiment [17], -0.842. Besides, the results for the composite z-score in experiment [18], in experiment [19] and in [20] were -1.13, -1.15 and 0.446, respectively. The z-score in experiment [2] is -1.57 (inactive); in experiment [3] it was -4.24 (inactive); in experiment [4], 0.176 (inactive); in [6] it was -0.28 (inactive); in [14], -1.55 (inactive).
Take `C=C(CCCC)C(=O)CC[C@@H](OC(=O)c1cccnc1)c1ccccc1OCCO`: the composite z-score was 1.31 in experiment [1]; 0.178 in experiment [5]; 0.0166 in [7]; 0.836 in experiment [8]; 0.144 in [9]; -0.0565 in experiment [10]. The composite z-score in experiment [11] was 0.996; in experiment [12], -0.0709; in experiment [13], 0.515; in [15], 0.341; in experiment [16], -0.164; in experiment [17], -0.183. Besides, the composite z-score in experiment [18] was 0.296; in [19], -0.265; in experiment [20], 1.16. Moreover, the z-score in experiment [2] is -0.765 (inactive); in experiment [3], -1.37 (inactive); in [4], -0.24 (inactive); in [6], 0.22 (inactive); in [14], 4.97 (inactive).
On to `Cc1ccc(S[C@]2(C(=O)NCC(C)C)CC(=O)N(Cc3ccccc3Cl)[C@@H]2c2ccc(CO)cc2I)cc1`, for which the composite z-score is 0.939 in experiment [1]; 1.8 in experiment [5]; 0.225 in experiment [7]; -1.08 in experiment [8]; -0.309 in [9]; -0.304 in experiment [10]. Further, the composite z-score in experiment [11] is 1.22; in experiment [12], 0.117; in experiment [13], 0.791; in experiment [15] it was -0.85; in experiment [16], -0.408; in experiment [17], -0.409. Besides, the composite z-score was -0.615 in experiment [18], -0.557 in [19] and 0.67 in [20]. The z-score was -1.38 (inactive) in experiment [2]; -1.87 (inactive) in experiment [3]; 0.0522 (inactive) in experiment [4]; -0.712 (inactive) in experiment [6]; -0.611 (inactive) in experiment [14].
Consider `CCCC[C@@H]1C[C@H]1[C@@H](NC(=O)c1cccnc1)c1ccc(-c2ccccc2)cc1`, for which the composite z-score in [1] is -0.537; in [5], -0.795; in experiment [7], 0.009; in experiment [8] it was 1.01; in experiment [9], -0.476; in [10], -0.345. Moreover, the composite z-score in [11] was 0.0651; in [12], -0.161; in experiment [13] it was 0.993; in [15] it was -1.19; in experiment [16], -1.2; in experiment [17] it was -1.46. Further, the composite z-score in [18] was -1.01; in experiment [19], -1.44; in experiment [20], 0.936. Also, the z-score in [2] is -1.27 (inactive); in experiment [3], -15.7 (active); in [4], -2.6 (inactive); in experiment [6], -0.919 (inactive); in [14] it was -4.22 (inactive).

The values are drawn from PubChem BioAssay.
